Measurements published in PubChem BioAssay (NCI).
“And” between values parts separate entries of the source, which are not always exact repeats. Equal entries are not always repeated. Compounds without any hit were thinned out: in the full panel of roughly 83,000, 20% have a hit.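 48-hour exposure, single concentration, 96-well plates; percent growth endpoint where 0 means no net growth. Active: below 10.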 The source made the active and inactive calls.

What was measured:
Assay in all cases: NCI-60 one-dose screen, 48 h (100 = growth as untreated, 0 = no growth, -100 = all killed)
[1] = system: RPMI-8226 leukemia
[2] = system: OVCAR-8 ovarian
[3] = system: OVCAR-5 ovarian
[4] = system: OVCAR-4 ovarian
[5] = system: SK-OV-3 ovarian
[6] = system: IGROV1 ovarian
[7] = system: OVCAR-3 ovarian
[8] = system: HS 578T breast
[9] = system: NCI/ADR-RES ovarian
[10] = system: T-47D breast
[11] = system: BT-549 breast
[12] = system: MDA-MB-435 melanoma
[13] = system: SW-620 colon
[14] = system: MCF7 breast
[15] = system: HCT-116 colon
[16] = system: HCC-2998 colon
[17] = system: KM12 colon

Measured: growth

CN(C)CCNc1cccc2sc3ccc(O)cc3c(=O)c12
inactive: [1]; 10 µM 73.4% | [2]; 10 µM 36% | [3]; 10 µM 78.8% | [4]; 10 µM 52.8% | [5]; 10 µM 51.1% | [6]; 10 µM 50.1% | [7]; 10 µM 41.8% | [8]; 10 µM 69.4% | [9]; 10 µM 45% | [10]; 10 µM 64.4% | [11]; 10 µM 65.8% | [12]; 10 µM 29.3% | [13]; 10 µM 24.5% | [14]; 10 µM 27.8% | [15]; 10 µM 25.3% | [16]; 10 µM 17.9% | [17]; 10 µM 24.7%

CC(=O)O[C@H]1C(=O)[C@@]2(C)[C@H]([C@H](OC(=O)c3ccccc3)[C@]3(O)C[C@H](OC(=O)[C@H](O)[C@@H](NC(=O)c4ccccc4)c4ccccc4)C(C)=C1C3(C)C)[C@]1(OC(C)=O)CO[C@@H]1C[C@@H]2O
-24.8% (active) and 39.1% (inactive): [6]; 10 µM
2.94% (active) and 10.9% (inactive): [17]; 10 µM
-13% (active) and 57.6% (inactive): [4]; 10 µM
11.9% (inactive) and 8.9% (active): [15]; 10 µM
active: [1]; 0.01 µM -10.5% | [1]; 5 µM 1.39% | [1]; 10 µM -42.3% and 8.81% | [2]; 2.5 µM 4.98% | [3]; 2.5 µM 9.17% | [7]; 0.01 µM -6.94% | [7]; 2.5 µM -5.62% | [7]; 5 µM -2.89% | [7]; 10 µM 0.613% and 0.903% | [8]; 0.01 µM -47.1% | [8]; 2.5 µM -18.5% | [8]; 5 µM -14.2% | [8]; 10 µM -14.9% and 2.62% | [9]; 10 µM -0.311% and 9.92% | [11]; 0.01 µM -1.3% | [11]; 10 µM 6.6% | [12]; 0.01 µM -84.7% | [12]; 2.5 µM -41.9% | [12]; 5 µM -19.9% | [12]; 10 µM -4.97% and -14.7% | [14]; 0.01 µM 8.89% | [15]; 0.01 µM 6.56% | [15]; 2.5 µM 2.87% | [15]; 5 µM 6.48% | [16]; 0.01 µM -65.6% | [16]; 2.5 µM -10.3% | [16]; 5 µM 0.255% | [16]; 10 µM -3.97% and -21.4% | [17]; 2.5 µM 1.85% | [17]; 5 µM 4.45%
inactive: [1]; 2.5 µM 11.4% | [2]; 5 µM 11.6% | [2]; 10 µM 18.4% | [3]; 0.01 µM 20.6% | [3]; 5 µM 10.8% | [3]; 10 µM 41.8% and 13.7% | [4]; 0.01 µM 64.7% | [4]; 2.5 µM 56.9% | [4]; 5 µM 61.3% | [5]; 0.01 µM 52% | [5]; 2.5 µM 10.2% | [5]; 5 µM 16.2% | [5]; 10 µM 42.9% and 12.8% | [6]; 0.01 µM 39% | [6]; 2.5 µM 32.2% | [6]; 5 µM 35.2% | [9]; 0.01 µM 92.8% | [9]; 2.5 µM 50.7% | [9]; 5 µM 25.9% | [10]; 0.01 µM 35.5% | [10]; 2.5 µM 27.9% | [10]; 5 µM 32.5% | [10]; 10 µM 48.7% and 32.3% | [13]; 0.01 µM 24.4% | [13]; 2.5 µM 38.5% | [13]; 5 µM 50.3% | [13]; 10 µM 53.7% and 53.5% | [14]; 2.5 µM 14.3% | [14]; 5 µM 15.4% | [14]; 10 µM 15.4% and 15.3% | [17]; 0.01 µM 10.6%

O=C1C=CC(=O)N1c1ccc(N2C(=O)C=CC2=O)cc1
inactive: [1]; 10 µM 38.6% | [2]; 10 µM 109% | [3]; 10 µM 97.7% | [4]; 10 µM 101% | [5]; 10 µM 97.3% | [6]; 10 µM 105% | [7]; 10 µM 103% | [8]; 10 µM 128% | [9]; 10 µM 102% | [10]; 10 µM 95.9% | [11]; 10 µM 89.6% | [12]; 10 µM 107% | [13]; 10 µM 112% | [14]; 10 µM 97% | [15]; 10 µM 98.3% | [16]; 10 µM 115% | [17]; 10 µM 113%

S=P(N1CC1)(N1CC1)N1CC1
active: [16]; 100 µM -5.61%
inactive: [1]; 10 µM 99.2% and 136% | [1]; 100 µM 51.4% | [2]; 10 µM 110% and 80.7% | [3]; 10 µM 108% and 77.1% | [3]; 100 µM 64.7% | [4]; 10 µM 116% and 90.4% | [4]; 100 µM 87.9% | [5]; 10 µM 110% and 108% | [5]; 100 µM 67.2% | [6]; 10 µM 101% and 78.2% | [6]; 100 µM 70.7% | [7]; 10 µM 118% and 106% | [7]; 100 µM 69.8% | [8]; 10 µM 113% and 126% | [8]; 100 µM 66% | [9]; 10 µM 107% and 88.6% | [9]; 100 µM 40.3% | [10]; 10 µM 103% and 98.1% | [10]; 100 µM 53.7% | [11]; 10 µM 102% and 85.8% | [11]; 100 µM 47.5% | [12]; 10 µM 105% and 97.2% | [12]; 100 µM 64.8% | [13]; 10 µM 110% and 93.6% | [13]; 100 µM 73% | [14]; 10 µM 69.5% | [14]; 100 µM 29.3% | [15]; 10 µM 95.9% and 73.8% | [15]; 100 µM 51.3% | [16]; 10 µM 109% | [17]; 10 µM 111% and 104% | [17]; 100 µM 83%
